Source: PubChem BioAssay
Most compounds without a hit are left out; they make up all but 11% or so of the library.
NS1 inh: qHTS Assay for Inhibitors of Influenza NS1 Protein Function. Potency, µM (doses to about 46.1 µM), for inactives: at the top dose activity, positive = more growth. hit rate 0.4% among 270,000; calls by dose curve; also: actives are rising curves; nearly all actives have a fitted effect of over 50% in size
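Growth recovery, yeast-based: influenza A NS1 expressed in S. cerevisiae causes slow growth, and suppressors are detected by OD600. The parent strain without NS1 is used as positive control.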
HCV inh: qHTS Assay for Inhibitors of Hepatitis C Virus (HCV); Huh7.5.1 HCVcc-Cre infection, luciferase reporter, 44 h; Potency, µM (doses to about 41.8 µM), inactives show at the top dose activity change, negative = inhibition, usual class: inhibitors; hit rate 3.4% among 340,000; also: % is scaled to controls: 0 for no effect and ±100 for the full control effect
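HCVcc-Cre virus at an moi near 0.5 was added right after compound to cells cultured 4 h from seeding (1,000 cells/well). Luciferase activity was determined 44 h later, 15 min after substrate addition at RT.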
Pf growth 96h: Primary qHTS for delayed death inhibitors of the malarial parasite plastid, 96 hour incubation; P. falciparum luciferase reporter growth, 96 h; Potency, µM (doses to about 28.7 µM), without a hit: top-dose activity change, negative = inhibition, hits mostly inhibitors; hit rate 6.9% among 320,000; also: % is scaled to controls: 0 for no effect and ±100 for the full control effect
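P. falciparum expressing integrated firefly luciferase, in erythrocytes at 2% hematocrit, 0.05% parasitemia, incubated with compounds 96 h at 37 C, 5% CO2. Growth inhibition read as loss of luminescence; two-generation exposure targets delayed-death apicoplast inhibitors.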
Pf growth 48h: Primary qHTS for delayed death inhibitors of the malarial parasite plastid, 48 hour incubation; P. falciparum luciferase growth in erythrocytes, 48 h; Potency, µM (highest dose often 28.7 µM), for the others: top-dose activity change, negative = inhibition, actives largely listed as inhibitors; hit rate 5.9% among 310,000; AID 504832, 2011; also: % is scaled to controls: 0 for no effect and ±100 for the full control effect
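Firefly luciferase activity from engineered P. falciparum reports growth; inhibitors lower the luminescent signal. Cultures contained 2% hematocrit erythrocytes at 0.1% final parasitemia.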
VACV Venus inh: qHTS for Stage-Specific Inhibitors of Vaccinia Orthopoxvirus: Venus Reporter Primary qHTS; Vaccinia virus Venus reporter expression, fluorescence; Potency, µM (doses to about 36.5 µM), without a hit: top-dose activity change, negative = inhibition, most hits filed as inhibitors; hit rate 0.46% among 330,000; AID 720580, 2013; calls by dose curve; tested in A549 cells; also: % is scaled to controls: 0 for no effect and ±100 for the full control effect; nearly all actives have a fitted effect of over 30% in size
Vaccinia mCherry: qHTS for Stage-Specific Inhibitors of Vaccinia Orthopoxvirus: mCherry Reporter Primary qHTS | Vaccinia virus mCherry reporter infection, fluorescence | Potency, µM (titrated, usually from 36.5 µM), without a hit: at the highest dose activity change, negative = inhibition, most hits filed as inhibitors | hit rate 0.63% among 310,000; calls by dose curve; tested in A549 cells; also: % is scaled to controls: 0 for no effect and ±100 for the full control effect; nearly all actives have a fitted effect of over 35% in size
The depositor's hits bear a star; i = inactive; ? = inconclusive; / = no result shown; [ ] = remark or other dose. Unless noted, calls follow the shape of the dose curve; as a rule, active = well fitted inhibition curve with a large enough effect; inconclusive = small, poorly fitted or top-dose-only effect, or another doubt; inactive = no such curve, though single readings can be large or run the other way. Potency is read from the fitted curve at half-maximal effect.

SMILES	NS1 inh	HCV inh	Pf growth 96h	Pf growth 48h	VACV Venus inh	Vaccinia mCherry
OC1OC[C@@H](O)[C@H](O)[C@@H]1O (some centres not stated)	/	/	18.7%	5.7%	/	/
CCCC(=O)Nc1sc2c(c1C#N)CC(C)(C)NC2(C)C	-3.5%	-5.0%	2.08µM*	11.0%	-5.2%	/
Cc1nn(C)c(C)c1S(=O)(=O)N1CCC(C(=O)NC2CCCCCC2)CC1	3.3%	21.2%	5.22µM*	12.5%	-6.9%	6.9%
Cc1nn(-c2ccccc2)c(C)c1/C=N/NC(=O)c1cc(-c2cccc3ccccc23)n[nH]1	?	?	?	?	?	i
O=c1c(Cl)c(N2CCN(c3ccc(F)cc3)CC2)cnn1C12CC3CC(CC(C3)C1)C2	13.7%	-0.5%	4.15µM*	4.65µM*	-11.3%	?
O=C(Cc1ccc([N+](=O)[O-])cc1)Nc1ccc(O)cc1C(=O)O	0.4%	-3.2%	5.22µM*	2.5%	-11.9%	-18.1%
Cc1ccccc1-n1c(SCc2c(C)noc2C)nnc1-c1c[nH]c2ccccc12	0.7%	?	14.7µM*	?	?	/
COc1ccccc1NC(=O)Cc1nn(C)c(=O)c2ccccc12	-45.8%	?	-19.8%	?	/	/
NNC(=O)CN1C(c2ccc(Cl)cc2)=Nc2ccc(Br)cc2C1c1ccccc1 (configuration not stated)	18.1%	-14.2%	34.1%	8.28µM*	/	/
C[C@@H]1CC=C[C@H]2[C@H]1C(=O)N(Cc1ccccc1)[C@H]2c1ccc(/C=C/c2ccccc2)cc1F	20.8%	0.5%	?	10.4µM*	0.3%	i
Cc1ccc(-c2ccc(=O)n(CC(=O)NCCN3CCCCC3C)n2)cc1 (configuration not stated)	1.8%	-13.2%	/	20.5%	-3.0%	-1.4%
COc1cccc(N2C(C(C)=O)=NN(c3ccccc3)C2c2ccc(N3CCOCC3)cc2)c1 (configuration not stated)	-22.5%	-11.8%	?	13.1µM*	-10.2%	-13.3%
Cc1nnc(SC(C)C(=O)Nc2ccc(Cl)cn2)n1Cc1ccccc1 (configuration not stated)	-5.5%	5.7%	4.0%	1.9%	-12.8%	-1.4%
COc1ccc(C(C)=O)cc1CSc1nnc(Nc2c(C)cccc2C)s1	-5.8%	?	9.28µM*	?	-21.7%	-14.0%
COc1ccc(N2CC(C(=O)Nc3nc4ccccc4s3)CC2=O)cc1 (configuration not stated)	-2.1%	3.0%	4.9%	1.2%	/	/
Cc1ccccc1-c1cc(C(=O)NCc2ccc(OC(F)(F)F)cc2)nn1CC1CC(c2cccc([N+](=O)[O-])c2)=NO1 (configuration not stated)	/	?	/	/	?	-26.3%
CCc1cccc(NC(=O)Nc2ccc3c(c2)N(C)C(=O)c2ccccc2S3)c1	/	/	/	/	-19.3%	-13.3%
O=C1CC(c2ccccc2)CC(=O)N1c1ccccc1	1.2%	21.4%	8.1%	3.4%	/	/
COc1ccc(CNS(=O)(=O)c2ccc3c(c2)NC(=O)C(C)C(=O)N3)cc1 (configuration not stated)	/	/	/	/	-13.8%	-18.3%
COc1ccc(C2CC(c3ccccc3)=NN2C(=O)COC(=O)/C=C/c2ccc(O)c(OC)c2)cc1 (configuration not stated)	17.2%	?	?	14.7µM*	/	/
Cc1ccc2c(c1)nnn2C1CCN(S(=O)(=O)c2ccc(C(=O)O)cc2)CC1	10.4%	33.7%	-7.2%	-6.7%	5.0%	7.8%
Cn1c(=O)c2ncn(CC(=O)Nc3cc(C(F)(F)F)ccc3N3CCOCC3)c2n(C)c1=O	?	?	?	?	-8.8%	i
Oc1ccc(CCNCc2cc3c(cc2Br)OCO3)cc1	-0.7%	/	/	/	-9.2%	-9.7%
COc1ccc(Nc2ccnc3ccccc23)cc1	-6.1%	?	?	11.7µM*	-20.4%	/
CC(=O)N1CCN(Cc2nc3scc(-c4ccccc4)c3c(=O)[nH]2)CC1	/	6.5%	13.1µM*	?	-3.6%	-2.9%
SMILES	NS1 inh	HCV inh	Pf growth 96h	Pf growth 48h	VACV Venus inh	Vaccinia mCherry
CCC(C)(C)n1nnnc1C(c1ccncc1)N1CCN(c2cccc(OC)c2)CC1 (configuration not stated)	4.0%	1.1%	2.62µM*	0.0%	-15.8%	-12.2%
COc1ccccc1NS(=O)(=O)c1cccc(C(=O)N/N=C/c2ccc([N+](=O)[O-])o2)c1	/	11.2µM*	1.65µM*	1.85µM*	?	?
OCCC1CN(Cc2cccc3nccnc23)CCN1Cc1ccc(F)cc1 (configuration not stated)	-1.3%	4.8%	?	-7.9%	/	/
CC[C@H]1CN2CCc3cc(OC)c(OC)cc3[C@H]2C[C@@H]1C[C@@H]1NCCc2cc(OC)c(OC)cc21	/	/	0.0675µM*	0.0675µM*	/	/
Cc1cc2ccccn2c1C(C[N+](=O)[O-])c1ccc(N(C)C)cc1 (configuration not stated)	?	3.2%	?	?	11.2%	-18.6%
COc1ccc(-n2ncc(C(C)NS(=O)(=O)c3ccc(C(C)=O)cc3)c2C)cc1 (configuration not stated)	-4.7%	/	33.3%	-5.8%	-18.5%	-3.9%
CCn1cc(C(=O)Nc2ncccc2O)c(=O)c2cc(F)c(N3CCN(C(=O)c4ccco4)CC3)cc21	22.4%	-26.4%	4.65µM*	?	/	/
Cc1cc(C)n(-c2nnc(C)n2/N=C/c2cc(Br)ccc2OCc2ccccc2)n1	-45.9%	-13.2%	6.7%	4.65µM*	-27.3%	/
Cc1ccc(C)c(COC(=O)c2cc(S(=O)(=O)N3CCCCC3)ccc2N2CCOCC2)c1	/	-0.4%	?	14.7µM*	-27.7%	?
CN(C)S(=O)(=O)c1ccc(C(=O)NC(=O)CSc2nncs2)cc1	/	12.5%	/	/	/	/
C/C(N)=C(/C#N)C(=O)COC(=O)c1cc(-c2ccc(Br)cc2)nc2ccccc12	22.4%	10µM*	?	4.3%	?	?
OCCN(CCO)CC(O)CN1c2ccccc2Sc2ccccc21 (configuration not stated)	-7.5%	13.4%	-0.8%	?	/	/
Cc1c(N=Cc2cc(Br)cc(Br)c2O)cccc1C(=O)O	-15.7%	-6.6%	?	11.7µM*	-12.6%	i
COc1cc(C2C(C#N)=C(N)OC3=C2C(=O)CC(C)(C)C3)cc2c1OCO2 (configuration not stated)	/	10µM*	/	/	-19.0%	-14.1%
Cc1ccc(OCC(=O)Nc2ccc(S(=O)(=O)N3CCN(C)CC3)cc2)cc1	-2.6%	9.5%	?	?	-19.4%	-2.2%
Fc1cccc(Nc2nc(N3CCOCC3)nc(N3CCOCC3)n2)c1	-39.6%	?	-15.7%	?	/	/
COc1ccc(OCC(=O)C2CC2)c(C#N)c1	-4.4%	-3.6%	234.0%	1.85µM*	/	/
Cc1ccccc1CC(=O)NCC1CCCCC1	13.3%	2.8%	11.7µM*	-2.1%	2.8%	-15.2%
